# Compound activity as filed in PubChem BioAssay.
# This is a sample that favours compounds with a hit; in the whole collection about 0.99% have one here.
# RECQ1 inh: blocks DNA unwinding by human RECQ1. RECQ1 DNA unwinding, red fluorescence kinetic read. Potency, µM (doses to about 57.3 µM), inactives show top-dose activity, negative = inhibition, usual class: inhibitors. 240,000 tested, 0.54% active. P46063;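 further: plate controls were vehicle for no effect and no enzyme for full effect; nearly all actives have a fitted effect of over 30% in size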
#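 50 nM RECQ1T1 preincubated 15 min with compound in Tris pH 8.0 buffer with MgCl2, DTT, Tween-20 and 2.5 ug/ml poly(dI-dC); started with 200 nM TAMRA/BHQ-2 forked duplex and 2 mM ATP. Unwinding read as fluorescence (525/598 nm), two reads 2 h apart.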
# FEN1 inhibitor: blocks human flap endonuclease 1 | Potency, µM (highest dose often 114 µM), inactives show at the highest dose activity change, negative = inhibition, usual class: inhibitors | Recombinant FEN1 flap cleavage, fluorescence, 15 min | 390,000 tested, 0.35% active; further: nearly all actives have a fitted effect of over 65% in size
# Target sequence (P39748 whole entry, looked up): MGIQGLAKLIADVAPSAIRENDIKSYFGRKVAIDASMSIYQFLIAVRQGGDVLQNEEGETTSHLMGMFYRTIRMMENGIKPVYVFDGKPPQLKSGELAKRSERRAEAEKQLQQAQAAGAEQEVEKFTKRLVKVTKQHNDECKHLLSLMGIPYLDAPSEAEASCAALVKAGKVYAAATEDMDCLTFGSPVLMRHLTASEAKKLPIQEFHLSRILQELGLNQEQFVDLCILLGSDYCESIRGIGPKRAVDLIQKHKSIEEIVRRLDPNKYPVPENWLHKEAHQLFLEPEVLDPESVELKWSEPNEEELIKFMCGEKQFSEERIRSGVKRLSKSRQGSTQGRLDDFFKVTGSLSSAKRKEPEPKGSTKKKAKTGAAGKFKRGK
#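 Potency values derive from four-parameter Hill fits of normalized qHTS data. The reaction used 10 nM FEN1 preincubated 15 min at room temperature with compound, then 50 nM DNA substrate, read at 0 and 15 min.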
# BLM helicase inh: blocks DNA unwinding by human BLM helicase; Potency, µM (top dose mostly 56.1 µM), without a hit: at the highest dose activity change, negative = inhibition, hits mostly inhibitors; recombinant BLM DNA unwinding, fluorescence dequenching; 350,000 tested, 0.2% active;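 further: plate controls were vehicle for no effect and no enzyme for full effect; nearly all actives have a fitted effect of over 35% in size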
# L3MBTL1 inh: blocks human L3MBTL1; Potency, µM (highest dose often 57.1 µM), inactives show top-dose activity, negative = inhibition, actives largely listed as inhibitors; AlphaScreen L3MBTL1–H3K9me1 peptide binding; AID 485360; 230,000 tested, 0.66% active; Q9Y468; further: nearly all actives have a fitted effect of over 60% in size
#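 L3MBTL1 (50 nM) pre-complexed 30 min with biotinylated H3(1-15)K9me1 peptide (75 nM), then compounds added for 30 min at room temperature; AlphaScreen streptavidin donor/nickel chelate acceptor beads (10 ug/mL final) read after 30 min dark incubation.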
# WRN inhibitor: blocks human WRN helicase; Q14191; WRN helicase unwinding, fluorescent forked duplex, kinetic; Potency, µM (highest dose often 114 µM), inactives show at the highest dose activity change, negative = inhibition, actives largely listed as inhibitors; 360,000 tested, 0.46% active; AID 651768; further: nearly all actives have a fitted effect of over 55% in size
#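 Primary qHTS, 1536-well format. 20 nM WRN + compound, 15 min RT; start with 100 nM forked fluorophore/quencher duplex, 2 mM ATP (final); kinetic read ex 525/em 598 nm.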
# * marks the source's active call; other numbers are inactive results; i = inactive; ? = inconclusive; . = no result given; [ ] = remark or other dose. The call rests on the fitted dose curve; in most records, active means well fitted curve in the direction sought with a large enough effect; inconclusive means small, poorly fitted or top-dose-only effect, or another doubt; inactive means no such curve, though single readings can be large; an effect the other way counts as inactive or inconclusive. Unless noted, on the % scale 0 is the no-effect control and ±100 the full control effect; potency means the concentration at half of the fitted maximal effect.
SMILES,RECQ1 inh,FEN1 inhibitor,BLM helicase inh,L3MBTL1 inh,WRN inhibitor
CN(O)/C=c1/ccc2c(n1)C(=O)C=CC=2,-1%,6%,1%,20µM*,-1%
COc1cccc2cc(C(=O)C3=C(O)C(=O)N(CCN4CCOCC4)C3c3ccc(C)o3)oc12 (centres undefined),.,8%,-4%,.,5%
C#Cc1ccc([C@@H]2C=C(C(=O)N3CCOCC3)O[C@H](OCc3ccc(CO)cc3)C2)cc1,.,-7%,.,.,1%
Cc1cccc[n+]1CCCCCCCCCC[n+]1ccccc1C,-5%,-4%,-1%,16%,-6%
CC(=O)N=c1sc2nc3ccccc3nc2n1N(C(C)=O)C(C)=O,i,79µM*,-5%,.,7%[11.6 µM]
COC(=O)C1(CC(C)C)C=C2C(=C(C(C)C)C(=O)C2C)CN1 (centres undefined),5%,.,-6%,.,.
C=C(CN(C)C)C(=O)c1ccc(C)cc1C,.,-10%,.,.,18µM*
c1ccc(-c2cn(C[C@H]3CC[C@@H]([C@@H]4CC[C@H](Cn5cc(-c6ccccc6)nn5)O4)O3)nn2)cc1,.,9%,1%,4%,-4%
O=S(=O)(c1cccc(Cl)c1)n1c(/C=C/c2ccccc2Cl)nc2ccccc21,.,-11%,-8%,.,.
COc1ccc(CNC(=O)c2ccc(Cn3nc(C)cc3C)o2)cc1,.,3%,-3%,.,-3%
CCC(=O)N1CCCC(C(=O)Nc2nc3ccccc3n2C)CC1 (centres undefined),.,.,.,.,3%
Cc1ccc2nc(/C(C#N)=C\c3ccc([N+](=O)[O-])o3)[nH]c2c1,-9%,1%,-8%,-1%,-21%
COc1ccc(-n2c(NC(=O)c3ccco3)c(C#N)c3nc4ccccc4nc32)cc1,17%,?,32µM*,10%,50µM*
CNc1ccc(Br)cc(C(=O)/C=C/c2cc(OC)ccc2OC)c1=O,-1%,?,-14%,14µM*,-9%[11.6 µM]
COc1ccc(-c2[nH]ncc2-c2csc(C)n2)c(O)c1,-6%,19%,4%,3%,2%
O=C(/C=C/c1ccncc1)c1cc(Cl)ccc1O,-7%,-7%,-8%,-24%,-1%
C[C@H]1COC(=O)CCC/C=C\C[C@H](CC(=O)N(CCO)Cc2ccccc2)C(=O)N1,.,18%,.,4%,-8%
O=C(CSc1nnc(-c2ccco2)n1Cc1ccccc1)NCc1ccccc1,-4%,0%,6%,2%,5%
CCOc1ccc([C@@H]2CC=C(C(=O)O)[C@H](c3cccc(Cl)c3)N2S(=O)(=O)c2ccc(C)cc2)cc1,.,13%,.,6%,2%
CCn1c2ccccc2c2cc(NC(=O)COC(=O)c3ccccc3F)ccc21,3%,-4%,-1%,1%,-9%[57.1 µM]
Cc1ccc(SCc2cc(=O)[nH]c(N3CCN(Cc4ccccc4)CC3)n2)cc1,-2%,9%,-3%,.,-10%
CC(=O)CNc1ccc(S(=O)(=O)N/N=C/c2ccccc2)cc1,i,15%,1%,2%,-4%
N#Cc1c(NC(=O)c2ccccc2Cl)n(Cc2ccccc2)c2nc3ccccc3nc12,?,?,14µM*,10%,?
CCCN(CCC)c1ccc(/C=C/c2ccnc3ccccc23)cc1,.,-1%,.,.,.
O=C(N/N=C/c1cccc2nccnc12)c1ccccc1O,-6%,16%,2%,?,-4%
SMILES,RECQ1 inh,FEN1 inhibitor,BLM helicase inh,L3MBTL1 inh,WRN inhibitor
COc1cc(N=c2ssnc2Cl)cc(OC)c1,5%,0%,2%,-9%[11.4 µM],50µM*
COc1cc2nc(N3CCCCC3)nc(NC3CCN(Cc4ccccc4)CC3)c2cc1OC,.,40µM*,.,.,.
Cc1nc2c(c(=O)n1Cc1ccccc1Cl)c1nc3ccccc3nc1n2Cc1ccco1,-4%,.,2%,.,.
COc1cccc(/C(O)=C/c2nc3ccc(C(=O)NCCc4cccc(C)c4)cc3[nH]c2=O)c1,3%,-1%,-1%,-9%,71µM*
CC1(C)C(/C=C/C=C/C=C/C=C2\N(CCCCS(=O)(=O)O)c3ccc4ccccc4c3C2(C)C)=[N+](CCCCS(=O)(=O)[O-])c2ccc3ccccc3c21,.,20µM*,?,.,45µM*
O=C(c1cc2ccccc2cc1O)N1CCN(c2ccccc2O)CC1,.,4%,.,-6%,-6%
O=S(=O)(/N=S1\CC=CCN1S(=O)(=O)c1ccccc1)c1ccccc1 (centres undefined),.,?,.,.,8.9µM*
CCOc1cc(S(=O)(=O)N2CCN=C2Cc2ccccc2)ccc1F,.,-2%,-1%,.,-6%
C[C@@H]1Cc2[nH][nH]c(=O)c2[C@H](C)O1,.,.,.,.,4%
COc1cc2c(NC3CCN(C)CC3)nc(N3CCCCC3)nc2cc1OCCCN(C)C,.,25µM*,.,.,.
COc1cccc(CNC(=O)[C@@H]2CCCN2C(=O)[C@@H]2CCCN2C(=O)OC(C)(C)C)c1,.,.,.,.,2%
CCN(CC(=O)Nc1c(C(=O)OC)[nH]c2ccccc12)c1ccc2c(c1)OCO2,0%,-24%,6%,25µM*,-14%
O=C1c2cccc3cccc(c23)C(=O)N1c1ccc2ncccc2c1,2%,?,-24%,-3%,79µM*
Cc1[nH]c(=O)[nH]c1C(=O)CCCCC(=O)O,-4%,-24%,-2%,0.35µM*,0%
N=c1oc2c3c4c(cc2cc1C(=O)Nc1ccccc1)CCCN4CCC3,-12%,-1%,-4%,41%,56µM*
O=C(CSc1nnc2ccccn12)N1CCc2ccccc2C1,-7%,-4%,-2%,-1%,3%
Cc1cccc(C)c1NC(=O)CN(C)C(=O)c1cccc(-n2cccc2)c1,.,-21%,.,28µM*,71µM*
O=C1N/C(=C\c2ccc(O)cc2)C(=O)c2ccccc21,i,-15%,32µM*,-4%,?
CCn1cc(S(=O)(=O)c2ccc(Cl)cc2)c(=O)c2cc(F)c(N3CCOCC3)cc21,.,7%,1%,.,.
CCn1nc(C(=O)Nc2nc3ccccc3[nH]2)c2ccccc2c1=O,0%,3%,6%,-9%,0%
CCN(CC)C(=O)CC(c1cc(OC)c(OC)c(OC)c1)c1c(OC)cc(OC)c2c(-c3ccccc3)cc(=O)oc12 (centres undefined),22µM*,-29%,?,.,-11%[11.6 µM]
O=[N+]([O-])c1ccc(O)c(-c2nn[nH]n2)c1,3%,0%,3%,.,79µM*
C=CCn1c(N)c(C(=O)NCC2CCCO2)c2nc3ccccc3nc21 (centres undefined),-8%,-12%,5.6µM*,?,-12%
COc1ccc(S(=O)(=O)N2CCN(Cc3nc4ccc(C)cc4o3)CC2)cc1Cl,.,-1%,-19%,.,.
O=[N+]([O-])c1ccc(O)c(/C=N/Nc2nn[nH]n2)c1,-5%,4%,1%,14µM*,-7%
CC(C)Sc1nc2sc3c(c2c2nnc(SCC(=O)NCc4ccco4)n12)CCCC3,-6%,-17%,-20%,-4%,-13%[11.6 µM]
Cc1ccc(CNC(=O)Nc2cccs2)cc1,-17%,-5%,-5%,-9%,-6%
Cc1cccc2cc(C3CC(c4ccco4)=NN3S(=O)(=O)c3ccccc3)c(Cl)nc12 (centres undefined),28µM*,4%,-6%,-14%,-2%
O=C(N/N=C/C=C/c1ccco1)c1cnccn1,9%,-5%,-6%,7.1µM*,-30%
